High-throughput results from PubChem.
A selection: hits, their analogues and other compounds. The true share with any hit is near 11%.
NIH3T3 tox: kills NIH 3T3 cells. NIH 3T3 viability, CellTiter-Glo ATP luminescence, 48-72 h. Potency, µM (highest dose often 96.7 µM), for inactives: at the highest dose activity change, negative = cytotoxicity, usual class: inhibitors. hit rate 4.3% among 94,000; note: nearly all actives have a fitted effect of over 55% in size
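Cells were seeded at 400 per well, treated with pin-transferred compound, and kept 48 or 72 hr at 37 °C before CellTiter-Glo addition and luminescence imaging of cellular ATP.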
NPR1 antag: human Npr1 receptor antagonism | AID 1347048 | Potency, µM (series often up to 46.3 µM), for inactives: at the top dose activity change, negative = inhibition, hits mostly inhibitors | HEK293 hNpr1 GloSensor cGMP, ANP-stimulated luminescence | hit rate 1.6% among 76,000; calls by dose curve; note: nearly all actives have a fitted effect of over 60% in size
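HEK293 cells stably expressing human Npr1 and cGMP GloSensor pGS-40F, loaded 2 h with 2% GloSensor reagent, given compound 30 min at room temperature. Luminescence read before and 20 min after 0.1 nM hNppA.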
FLuc inh: blocks purified firefly luciferase enzyme activity. P08659. purified P. pyralis luciferase, luminescence, biochemical. Potency, µM (top dose mostly 115 µM), usual class: inhibitors. hit rate 2.5% among 76,000; note: nearly all actives have a fitted effect of over 65% in size
Target sequence (P08659 whole entry, looked up): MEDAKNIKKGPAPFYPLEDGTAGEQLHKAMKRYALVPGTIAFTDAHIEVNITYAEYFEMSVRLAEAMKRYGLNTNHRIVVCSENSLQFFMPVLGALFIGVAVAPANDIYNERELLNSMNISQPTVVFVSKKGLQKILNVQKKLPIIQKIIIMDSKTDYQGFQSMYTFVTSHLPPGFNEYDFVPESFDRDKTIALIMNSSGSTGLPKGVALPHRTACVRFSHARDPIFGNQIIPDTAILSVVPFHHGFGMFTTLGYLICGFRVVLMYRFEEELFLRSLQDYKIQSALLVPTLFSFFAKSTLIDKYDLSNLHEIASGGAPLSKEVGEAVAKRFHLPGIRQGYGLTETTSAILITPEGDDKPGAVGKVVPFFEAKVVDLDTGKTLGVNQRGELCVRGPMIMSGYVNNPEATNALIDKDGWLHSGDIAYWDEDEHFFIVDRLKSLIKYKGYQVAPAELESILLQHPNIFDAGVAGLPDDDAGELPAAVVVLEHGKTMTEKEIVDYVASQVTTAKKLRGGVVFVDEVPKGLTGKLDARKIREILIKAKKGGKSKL
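Luminescence read by CCD imager after adding enzyme (10nM final) to wells holding compound, titrated in qHTS. Substrates 10uM each D-luciferin and ATP; buffer 50mM Tris acetate pH 7.5, 10mM Mg acetate, Tween-20, BSA.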
HEK293 tox: HEK 293 cell cytotoxicity; HEK 293 viability, ATP luminescence (CellTiter-Glo), 48-72 h; Potency, µM (top dose mostly 115 µM), inactives show top-dose activity change, negative = cytotoxicity, hits mostly inhibitors; hit rate 6.6% among 94,000; note: nearly all actives have a fitted effect of over 60% in size
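Pintool-delivered compounds were incubated with HEK 293 cells (250 cells/well) at 37 degree Celsius for 48 or 72 hr. ATP-dependent luminescence (CellTiter-Glo) then reported remaining viable cells.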
An asterisk follows results filed as active; [ ] = dose if it differs, or a comment. Unless noted, calls come from the whole dose curve; as a rule, active = well fitted curve in the direction sought with a large enough effect; inconclusive = small, poorly fitted or top-dose-only effect, or another doubt; inactive = no such curve, though single readings can be large; an effect the other way counts as inactive or inconclusive. % is set by controls: 0 for no effect and ±100 for the full control effect; potency is the fitted concentration of half-maximal effect.

Results for Cc1ccccc1C(=O)NC1CCN(c2ccc3nnc(C4CC4)n3n2)CC1 ?
NIH3T3 tox: inconclusive; HEK293 tox: -17.6%

Results for COc1ccc(-c2noc([C@@H]3CCCN3C(=O)c3ccccc3Cl)n2)cc1 ?
NIH3T3 tox: -22.2%; NPR1 antag: 0.0%; FLuc inh: inconclusive; HEK293 tox: inconclusive

Results for COc1ccccc1C(=O)NC1CCN(Cc2cccc(-c3ccc(SC)cc3)c2)CC1 ?
NIH3T3 tox: 28.2µM*; HEK293 tox: 31.6µM*

What do the screens show for `CCOC(=O)C1CCN(C(=O)CC(c2ccc3c(c2)OCO3)c2c[nH]c3ccccc23)CC1` (stereo not drawn)?
NIH3T3 tox: inconclusive; NPR1 antag: 0.1%; FLuc inh: inactive; HEK293 tox: inconclusive

How did C[C@]1(CO)C2CC[C@@H](O)[C@@H](CC(=O)NCc3cccs3)[C@]2(C)CC[C@H]1OC(=O)Nc1cccc(F)c1 (stereo partly drawn) do in these assays?
NIH3T3 tox: inconclusive; NPR1 antag: -0.1%; FLuc inh: inactive; HEK293 tox: inconclusive

Results for O=C(NCc1ccc(Cl)cc1)C1CCN(c2nccc(Nc3ccccc3F)n2)CC1 ?
NIH3T3 tox: 28.2µM*; HEK293 tox: 17.8µM*

Results for COc1ccc(CC(=O)NC2CCCN(Cc3ccc(-c4cc(C)cc(C)c4)cc3)C2)cc1 (stereo not drawn) ?
NIH3T3 tox: 17.8µM*; HEK293 tox: 22.4µM*

How did Cc1noc(C)c1-c1cc2c(cc(-c3ccccc3)n2C)c(-c2ccnn2C)n1 do in these assays?
NIH3T3 tox: inconclusive; NPR1 antag: -19.2%[70.6 µM]; FLuc inh: inactive; HEK293 tox: 35.5µM*

How did CC1=C[C@@H](CNC(=O)CCC(=O)O)[C@H](C(C)C)C[C@H]1Cc1nc2ccc(Cl)cc2[nH]1 do in these assays?
NIH3T3 tox: -24.7%[174 µM]; NPR1 antag: 1.0%[70.6 µM]; FLuc inh: inactive; HEK293 tox: -23.0%[172 µM]

What do the screens show for `Cc1ccccc1C(=O)N1CCCC(c2nn(-c3ccccn3)c(=O)[nH]2)C1` (stereo not drawn)?
NIH3T3 tox: -11.2%; HEK293 tox: 0.6%

Results for CCn1cc(S(=O)(=O)N2CCC[C@H](n3c(=O)n(CC4CC4)c4cccnc43)C2)cn1 ?
NIH3T3 tox: -24.4%; NPR1 antag: 4.8%; FLuc inh: inactive; HEK293 tox: 39.8µM*

How did COc1ccc(OCc2nc3c(n2Cc2ccccc2)C(=O)N(CC2CC2)CCN3)cc1OC do in these assays?
NIH3T3 tox: inconclusive; NPR1 antag: -4.5%; FLuc inh: inactive; HEK293 tox: inconclusive

How did COc1ccc(Nc2ccnc(N3CCCC(C(=O)NCc4cccc(OC)c4)C3)n2)cc1 (stereo not drawn) do in these assays?
NIH3T3 tox: 35.5µM*; HEK293 tox: 25.1µM*

Results for O=C(NCCc1ccccn1)c1ccc(OC2CCNCC2)nc1 ?
NIH3T3 tox: inconclusive; NPR1 antag: inconclusive; FLuc inh: 7.94µM*; HEK293 tox: inconclusive

What do the screens show for `O=C(C1CCCN(Cc2cccc(-c3cccs3)c2)C1)N1CCCC1` (stereo not drawn)?
NIH3T3 tox: inconclusive; HEK293 tox: 70.8µM*

What do the screens show for `COCCNC(=O)c1cc(-c2ccc(OC)cc2)nc2c1c(C1CCCN1)nn2C` (stereo not drawn)?
NIH3T3 tox: inconclusive; HEK293 tox: -25.2%

Results for COc1ccccc1C(C)N(C)C(=O)c1csc2nc(-c3ccccc3C)cn12 (stereo not drawn) ?
NIH3T3 tox: inconclusive; NPR1 antag: -9.2%; FLuc inh: inconclusive; HEK293 tox: 35.5µM*

How did Cc1nc(CN2C(=O)OC3(CCN(C(=O)c4cccnc4)CC3)C2(C)c2ccccc2)cs1 (stereo not drawn) do in these assays?
NIH3T3 tox: 44.7µM*; NPR1 antag: -2.3%; FLuc inh: inactive; HEK293 tox: inactive

How did O=C1NC2(CCN(Cc3cncs3)CC2)Oc2ccccc21 do in these assays?
NIH3T3 tox: -27.5%[138 µM]; NPR1 antag: -19.1%[70.6 µM]; FLuc inh: inactive; HEK293 tox: -9.1%[172 µM]

What do the screens show for `Cc1noc(C)c1[S+](=O)([O-])NCCNC(=O)c1cccc(-c2ncccc2C#N)c1`?
NIH3T3 tox: inactive; HEK293 tox: inactive

What do the screens show for `CC(=O)Oc1c(-c2ccc(NC(=O)CC(C)C)cc2)c(-c2ccc(F)cc2)nn1-c1ccc(F)cc1`?
NIH3T3 tox: inconclusive; NPR1 antag: -17.4%; FLuc inh: inactive; HEK293 tox: inconclusive

Results for O=C(C1CCCN1C(=O)c1ccc(F)cc1)N1CCC(N2Cc3cccn3C2=O)CC1 (stereo not drawn) ?
NIH3T3 tox: -20.4%; HEK293 tox: -12.0%

How did CCOC(=O)[C@H]1C[C@]2(CCCCN(C)C2=O)N(C(=O)c2cccs2)[C@H]1c1ccco1 do in these assays?
NIH3T3 tox: inconclusive; HEK293 tox: -19.3%

What do the screens show for `Cc1ccccc1C(=O)N1CCC(C(=O)N2CCC(N3Cc4cccn4C3=O)CC2)CC1`?
NIH3T3 tox: -19.9%; HEK293 tox: inconclusive

How did CC(C)NC(=O)N[C@H]1CCN2C(=O)c3cc(/C=C/c4ccccc4)ccc3NC(=O)[C@H]12 do in these assays?
NIH3T3 tox: inactive; NPR1 antag: 4.6%[70.6 µM]; FLuc inh: 3.98µM*; HEK293 tox: 1.6%[172 µM]

How did Cc1noc(C)c1-c1cc2c(cc(C)n2C)c(-c2cnn(C)c2)n1 do in these assays?
NIH3T3 tox: 39.8µM*; NPR1 antag: -1.3%[70.6 µM]; FLuc inh: inactive; HEK293 tox: inconclusive

What do the screens show for `Cc1noc(-c2cccn3c(CNC(=O)c4ccc(F)c(F)c4)nnc23)n1`?
NIH3T3 tox: -5.7%; NPR1 antag: 11.8%; FLuc inh: inactive; HEK293 tox: inactive

What do the screens show for `O=C(Cc1ccc(F)cc1)N1CCC2(CC1)CC(=O)N(c1ccccc1)c1ccccc1O2`?
NIH3T3 tox: 39.8µM*; NPR1 antag: -9.1%; FLuc inh: inactive; HEK293 tox: 39.8µM*

What do the screens show for `O=C(Nc1ccc(Br)c(F)c1)c1cnc(-c2ccccc2)nc1-c1ccncc1`?
NIH3T3 tox: 25.1µM*; NPR1 antag: inconclusive; FLuc inh: inactive; HEK293 tox: 31.6µM*

How did COc1ccc(C(=O)N[C@@H]2CCC[C@@H]2C(=O)NCCCN(C)C)cn1 do in these assays?
NIH3T3 tox: -10.3%; NPR1 antag: -0.4%; FLuc inh: inactive; HEK293 tox: -18.4%

What do the screens show for `COc1ccccc1-c1ccc(CN2CCC(NC(=O)Cc3ccccc3)C2)cc1` (stereo not drawn)?
NIH3T3 tox: 35.5µM*; HEK293 tox: 39.8µM*

What do the screens show for `Oc1cccc(-c2cc(-c3ccncc3)c3cncn3c2)c1`?
NIH3T3 tox: inconclusive; NPR1 antag: -18.3%[70.6 µM]; FLuc inh: inactive; HEK293 tox: inconclusive

Results for CCc1noc(-c2cn(C3CCCN(C(=O)c4ccccc4)C3)nn2)n1 (stereo not drawn) ?
NIH3T3 tox: -16.3%; NPR1 antag: 4.9%; FLuc inh: inactive; HEK293 tox: 8.6%
